The whole screen tested about 350,000 compounds, of which about 9,900 (2.8%) were called active. Entries that show only a call come without a potency. Inconclusive results (about 15%) are left out. Calls follow the shape of the dose curve; as a rule, active = well fitted activation curve with a large enough effect; inconclusive = small, poorly fitted or top-dose-only effect; inactive = no such curve, though single readings can be large or run the other way. This excerpt belongs to a sample that is enriched for actives.
Test: A quantitative high throughput screen for small molecules that induce DNA re-replication in MCF 10a normal breast cells. Also: nearly all actives have a fitted effect of over 50% in size.
Conditions: MCF 10A DNA re-replication, Hoechst nuclear intensity, 48 h; series mostly up to 46.1 µM
From the text: H Molecular Libraries Probe Production Network [MLPCN]
NIH Chemical Genomics Center [NCGC]
Assay Provider: Melvin DePamphilis, NICHD, NIH
Eukaryotic cells normally restrict genome duplication to once per cell division. When this process is aberrant, DNA re-replication occurs when cells reinitiate DNA replication before the first round of replication is complete. DNA re-replication induces the DNA damage response, arrests cell proliferation, and triggers apoptosis. The cell cycle components cyclin A, Cdt-1, Cdc6 and geminin are critical regulators of this process and their misregulation results in DNA re-replication in normal and cancer cells. To identify compounds that induce re-replication in normal cells, an image-based assay was used to measure DNA content of nuclei, as detected by the fluorescent DNA binding dye, Hoechst. Cell nuclei were imaged by a fluorescence scanning plate imager and compounds that induce DNA re-replication were identified by the increase of nuclei with elevated fluorescence intensity
For screening, 250 cells in 5 uL/well were dispensed into black clear 1536-well plates (Aurora) using a solenoid-based dispenser. Following transfer of 23 nL compound or DMSO vehicle by a pin tool, the plates were incubated 48 hr at 37 C and 5% CO2. After addition of 1 uL/well Hoescht stain, the plates were incubated 40 min at 37 C, 5% CO2 and total intensity of fluorescent objects (nuclei) were enumerated by an Acumen Explorer Ex3 (TTP LabTech) fluorescence scanning plate imager (405 nm excitation, 500-530 nm emission).
Keywords: NIH Roadmap, MLPCN, MLI, MLSMR, qHTS, NCGC, DNA replication, cancer
Potency is read from the fitted curve at half-maximal effect.

SMILES | Potency
CCc1ccc(OCC(=O)N2CCN(CC(=O)Nc3ccccc3Cl)CC2)cc1 | inactive
c1ccc2sc(SNC3CCCCC3)nc2c1 | inactive
CC1CNCCN1c1ccc(Cl)cc1 (stereo not given) | inactive
CC(=O)C1(O)CCC2C3CCC4=C(Cl)C(=O)CCC4(C)C3CCC21C (stereo not given) | inactive
Cn1cc(C(=O)OCC(=O)N2CCCC2)c2ccccc21 | inactive
CN=C(NC#N)NCCSCc1nc[nH]c1C | inactive
NC(=O)Cn1cc(C(=O)c2ccccc2F)c2ccccc21 | 0.58 µM (active)
COc1ccc2c(c1)NP(=S)(c1ccccc1)N2 (stereo not given) | inactive
O=[N+]([O-])c1cnc2ccc3ccccc3c2c1 | inactive
O=c1[nH]c(CN2CC=C(c3ccccc3)CC2)nc2scc(-c3cccs3)c12 | 25.9 µM (active)
Cc1ncc(CC(=O)n2cc(C(=O)c3cc(Cl)ccc3O)cn2)s1 | 10 µM (active)
CCOC(=O)C1(c2ccccc2)CCN(CC(O)c2ccc(NC(C)=O)cc2)CC1 (stereo not given) | inactive
COc1cc(Cn2c(N)c(C(=O)NCc3ccco3)c3nc4ccccc4nc32)cc(OC)c1OC | 2.31 µM (active)
Cc1cc(-c2ccc(N)c(C)c2)ccc1N | inactive
N#CC1=C(N)Oc2c(c(=O)oc3ccccc23)C1c1ccccc1OC(=O)c1cccs1 (stereo not given) | 20.6 µM (active)
Oc1ccc2c3c1OC1[C@H](O)CC[C@@]4(O)[C@@H](C2)N(CC2CC2)CC[C@]314 (stereo not given in full) | inactive
CCC(=O)c1ccc(OCC(=O)N2CCN(CC(=O)Nc3ccc(C)cc3)CC2)cc1 | inactive
C/C(CCc1c[nH]c2ccccc12)=N\O | inactive
COC1=C[C@@H]2[C@@H]3Cc4ccc(OC)c(O)c4[C@]2(CCN3C)CC1=O | inactive
C[C@]12CC[C@H](O)CC1=C([N+](=O)[O-])CC1C2CC[C@@]2(C)C1CC[C@@H]2O (stereo not given in full) | inactive
CCN1C(=O)NC(=O)C2(CCCC2)C1=O | inactive
Cc1cccc([C@H](C)c2cnc[nH]2)c1C | inactive
CNC(C)[C@@H](O)c1ccccc1 (stereo not given in full) | inactive
COc1ccc2cc1Oc1ccc(cc1)C[C@H]1c3cc(c(OC)cc3CCN1C)Oc1c(O)c(OC)cc3c1[C@H](C2)N(C)CC3 | 20.6 µM (active)

SMILES | Potency
COC(=O)[C@@H]1C(OC(=O)c2ccccc2)CC2CCC1N2C (stereo not given in full) | inactive
COc1cc(-n2c(=S)[nH]c3ccc(C)cc3c2=O)c(Cl)cc1Cl | 13 µM (active)
Brc1cc(Br)c(Oc2cc(Br)c(Br)cc2Br)cc1Br | 14.6 µM (active)
C[C@]12CCC3C(CC[C@H]4[C@H](O)[C@H](O)CC[C@]34C)C1CC[C@@H]2O (stereo not given in full) | inactive
CC(=O)OC1C([N+]2(C)CCCCC2)C[C@H]2C3CC[C@H]4C[C@H](OC(C)=O)C([N+]5(C)CCCCC5)CC4(C)C3CCC12C (stereo not given in full) | inactive
CN1CCCC(=C(c2cccs2)c2cccs2)C1 | inactive
Cc1cc2ccccn2c1C(C[N+](=O)[O-])c1c(F)cccc1Cl (stereo not given) | 3.26 µM (active)
N#Cc1ccc(Cn2cc(C(=O)c3ccco3)c3ccccc32)cc1 | inactive
CCOC(=O)c1c(N)n(CCN2CCOCC2)c2nc3ccccc3nc12 | inactive
COc1cc(OC)cc(C2(C#N)CCN(C)CC2)c1 | inactive
CCC(=O)OC(Cc1ccccc1)(c1ccccc1)C(C)CN(C)C (stereo not given) | inactive
CNCC[C@H](Oc1ccc(C(F)(F)F)cc1)c1ccccc1 | inactive
CCOC(=O)c1c(N)n(Cc2ccccc2)c2nc3ccccc3nc12 | inactive
C/C(=N/O)c1ccc2ccc3ccccc3c2c1 | 25.9 µM (active)
O=C(N/N=C/c1ccc([N+](=O)[O-])o1)c1cc([N+](=O)[O-])cc([N+](=O)[O-])c1O | inactive
CN(C)CC1Oc2ccccc2OC1(O)c1ccccc1 (stereo not given) | 2.59 µM (active)
Cc1cc(C)c2c(c1)NP(=S)(c1ccccc1)N2 (stereo not given) | inactive
CCNc1nc2[nH]c(=O)c3c(c2s1)OC(N)=C(C#N)C3c1cccs1 (stereo not given) | inactive
CCNC[C@H](O)c1cccc(O)c1 | inactive
C[C@]12CCCCC1=CC(=O)C1C2CC[C@@]2(C)C1C[C@@H](F)[C@@H]2O (stereo not given in full) | inactive
c1cc2c(cc1C1OCC3C(c4ccc5c(c4)OCO5)OCC13)OCO2 (stereo not given) | inactive
COc1ccc2c3c1O[C@H]1C[C@@H](O)C=C[C@@]31CCN(C)C2 | inactive
C[C@]12CCC3C(CC[C@H]4[C@H](O)[C@H](O)CC[C@]34C)C1CCC2=O (stereo not given in full) | inactive
O=C1NC(=O)C(CCOc2ccccc2)(CCc2ccccc2)C(=O)N1 | inactive

SMILES | Potency
CCOC(=O)CC(SP1(=S)OCC2(CCCCO2)C(C2CCCCO2)O1)C(=O)OCC (stereo not given) | inactive
CCC1(CC(C)c2ccccc2)C(=O)NC(=O)NC1=O (stereo not given) | inactive
O=c1c2ccccc2nc(-c2ccco2)n1-c1ccc(Br)cn1 | inactive
C=CCN1CCC23c4c5ccc(O)c4O[C@H]2C(=O)CC[C@@]3(O)C1C5 (stereo not given in full) | inactive
CCOc1ccc(CN(CCCl)CCCl)cc1C(=O)OC | inactive
O=C1NC(=O)C(Cc2ccccc2)C(=O)N1 | inactive
O=c1c2ccccc2nc(/C=C/c2ccco2)n1-c1ccccc1O | 23.1 µM (active)
Nc1ccc(Cc2ccc(N)c(Cl)c2)cc1Cl | inactive
CC[N+]1(CCOC(=O)C(O)(c2ccccc2)c2ccccc2)CCCCC1 | inactive
Cc1ncsc1CCCl | inactive
COc1ccc(C2CC(c3cccs3)=NN2c2nc(C)c(C(C)=O)s2)cc1OC (stereo not given) | 3.26 µM (active)
CC[C@]1(C(=O)OC)[C@H]2C(=O)N(Cc3ccccc3)C(=O)[C@H]2[C@H]2CN=C(SCc3ccc(C#N)cc3)N21 | inactive
CCC1(c2ccccc2)C(=O)NC(=O)N(C)C1=O (stereo not given) | inactive
COc1c(O)ccc2c1-c1c3c(cc4c1C(C2)N(C)CC4)OCO3 (stereo not given) | inactive
C=C(C)C1(CCCC)C(=O)NC(=S)NC1=O | inactive
Cc1nc2ccccc2c(=O)n1-c1ccc(Cl)cc1Cl | inactive
CC1([N+](=O)[O-])COP(=O)(Nc2ccc(F)cc2)OC1 (stereo not given) | inactive
CC1C(=O)OC2CCN3CC=C(COC(=O)C(C)(O)C1(C)O)C23 (stereo not given) | inactive
CC1CCCN1CCC(C(N)=O)(c1ccccc1)c1ccccc1 (stereo not given) | inactive
C[C@@H]1C[C@@H]2O[C@H]2/C=C\C=C\C(=O)Cc2c(Cl)c(O)cc(O)c2C(=O)O1 | 9.2 µM (active)
c1ccc(C(CN2CCCCC2)c2ccccc2)cc1 | inactive
CC(CC(C#N)(c1ccccc1)c1ccccc1)N1CCCCC1 (stereo not given) | inactive
